Laboratory results from PubChem BioAssay (NCATS).
Where “and” joins values, the source holds several entries; their conditions need not be identical. Identical values can stand only once. Inconclusive results are not listed. Calls of active or inactive are those of the source. Calls come from the whole dose curve; as a rule, active = well fitted curve in the direction sought with a large enough effect; inconclusive = small, poorly fitted or top-dose-only effect, or another doubt; inactive = no such curve, though single readings can be large; an effect the other way counts as inactive or inconclusive. Residues, ends and D or L forms follow the SMILES beside them. *: point of attachment. Cbz = O=C(OCc1ccccc1)*

What was measured:
[1] = target: Cellular tumor antigen p53 (Homo sapiens) (UniProt P04637); assay: Primary qHTS for small molecule compounds that upregulate eGFP-tagged delta133p53alpha (in N-terminal) cells. (AID 2060322); conditions: NCI-H358 eGFP-delta133p53alpha fluorescence, 24 h; activation: stronger effect = higher value; note: nearly all actives have a fitted effect of over 75% in size;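 for activation: cells pre-induced with doxycycline then dosed without doxycycline; series mostly up to about 56 µM; 0% = DMSO vehicle and 100% = reference activator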
Procedure, shortened: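 NCI-H358 cells pre-induced 24 h with 10 ng/ml doxycycline for eGFP-delta133p53alpha, plated dox-free and exposed 24 h at 37C to titrated compounds. Fixed, Hoechst-stained; gated GFP peak intensity by laser scanning cytometry, normalized to DMSO (0%) and 57.5 uM 5-azacytidine (100%).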

[2] = BET inhibitor-based combinations targeting novel dependencies in MECOM-rearranged (r) AML: SET-2 cell line (AID 2202231); conditions: SET-2 AML cells viability, CellTiter-Glo luminescence, 48 h; viability: stronger effect = lower value, concentration not given here; note: nearly all actives have a fitted effect of over 35% in size;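 for viability: plate controls were DMSO treated cells for no effect and wells without cells for full effect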
Procedure, shortened: (§1)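 Readout: CellTiter-Glo luminescence. Exposure: 48 h, 11 concentrations, 500 cells/well. Metric: AUC and within-line Z-AUC after DMSO/empty-well normalization.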

[3] = BET inhibitor-based combinations targeting novel dependencies in MECOM-rearranged (r) AML: OCI-AML3 cell line (AID 2202232); conditions: Potency: OCI-AML3 viability; note: nearly all actives have a fitted effect of over 35% in size
Procedure, shortened: as §1

[4] = BET inhibitor-based combinations targeting novel dependencies in MECOM-rearranged (r) AML: MV-4-11 cell line (AID 2202233); note: nearly all actives have a fitted effect of over 45% in size
Procedure, shortened: (§2)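 Seeding density was 500 cells/well, and drug exposure lasted 48 hr under standard culture conditions. Read-out used CellTiter-Glo reagent with a 15 min room-temperature incubation before luminescence measurement; AUC and Z-AUC summarize the normalized responses.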

[5] = BET inhibitor-based combinations targeting novel dependencies in MECOM-rearranged (r) AML: HNT-34 cell line (AID 2202234); note: nearly all actives have a fitted effect of over 35% in size
Procedure, shortened: as §2

[6] = BET inhibitor-based combinations targeting novel dependencies in MECOM-rearranged (r) AML: UCSD-AML1 cell line (AID 2202235); note: nearly all actives have a fitted effect of over 40% in size
Procedure, shortened: as §2

[7] = BET inhibitor-based combinations targeting novel dependencies in MECOM-rearranged (r) AML: AML-191 cell line (AID 2202236; note: nearly all actives have a fitted effect of over 35% in size)
Procedure, shortened: as §1

[8] = BET inhibitor-based combinations targeting novel dependencies in MECOM-rearranged (r) AML: AML-194 cell line (AID 2202237; note: nearly all actives have a fitted effect of over 40% in size)
Procedure, shortened: as §1
Potency is the fitted concentration of half-maximal effect.

Chain of Cellular tumor antigen p53 (Homo sapiens) (P04637 whole entry, looked up): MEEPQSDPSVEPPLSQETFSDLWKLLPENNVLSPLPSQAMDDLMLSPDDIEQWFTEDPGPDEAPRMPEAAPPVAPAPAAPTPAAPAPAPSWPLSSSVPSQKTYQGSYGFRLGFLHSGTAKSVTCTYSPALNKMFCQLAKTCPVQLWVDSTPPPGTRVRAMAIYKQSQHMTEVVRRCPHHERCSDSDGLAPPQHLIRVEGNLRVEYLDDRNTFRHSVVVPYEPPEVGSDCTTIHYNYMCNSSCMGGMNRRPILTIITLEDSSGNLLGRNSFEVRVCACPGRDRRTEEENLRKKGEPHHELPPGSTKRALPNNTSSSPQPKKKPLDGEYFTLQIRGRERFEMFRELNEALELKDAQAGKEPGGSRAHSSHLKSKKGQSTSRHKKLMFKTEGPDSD

CCCc1cc(=O)[nH]c(=S)[nH]1
inactive: activation [1] -13.4% and -2.19% | viability [2] 110% | Potency [3] | Potency [4] | Potency [5] | Potency [6] | Potency [7] | Potency [8]

O=c1[nH]nc(Sc2ncc([N+](=O)[O-])s2)n1-c1ccc2c(c1)OCCO2
active: Potency [2] 7420 nM | Potency [3] 2950 nM | Potency [4] 1860 nM | Potency [5] 3320 nM | Potency [6] 9340 nM | Potency [7] 3320 nM | Potency [8] 7420 nM
inactive: activation [1] -12.9%

NCC1CCC(C(=O)O)CC1 (stereo unspecified)
inactive: activation [1] 20.7% | viability [2] 115% | Potency [3] | Potency [4] | Potency [5] | Potency [6] | Potency [7] | Potency [8]

CNC(=O)c1cc(Oc2ccc(NC(=O)Nc3cc(C(C)(C)C)nn3-c3ccc4ncccc4c3)c(F)c2)ccn1
active: Potency [1] 5360 nM | Potency [2] 18600 nM | Potency [3] 23500 nM | Potency [4] 46.8 nM | Potency [5] 148 nM | Potency [6] 16600 nM | Potency [7] 20900 nM | Potency [8] 20900 nM

CC(C)[C@H](N)C(=O)OCCOCn1cnc2c(=O)[nH]c(N)nc21
inactive: activation [1] -14.1% and 18.6% | viability [2] 92.3% | Potency [3] | Potency [4] | Potency [5] | Potency [6] | Potency [7] | Potency [8]

O=C1C[C@@H](c2ccc(O)cc2)Oc2cc(O)cc(O)c21
inactive: activation [1] -17.7% | viability [2] 109% | Potency [3] | Potency [4] | Potency [5] | Potency [6] | Potency [7] | Potency [8]

CC(C)[C@H](O)C(=O)N[C@@H](C)C(=O)N[C@@H]1C(=O)N(C)CCc2ccccc21
inactive: activation [1] 28.1% | viability [2] 117% | Potency [3] | Potency [4] | Potency [5] | Potency [6] | Potency [7] | Potency [8]

CC(C)C[C@@H](N)[C@H](O)C(=O)N[C@H](C(=O)N[C@H](C(=O)N[C@@H](CC(=O)O)C(=O)O)C(C)C)C(C)C
inactive: activation [1] -3.94% | viability [2] 110% | Potency [3] | Potency [4] | Potency [5] | Potency [6] | Potency [7] | Potency [8]

CC(Oc1ccc(O)cc1)(P(=O)(O)O)P(=O)(O)O
inactive: activation [1] -17.7% | viability [2] 109% | Potency [3] | Potency [4] | Potency [5] | Potency [6] | Potency [7] | Potency [8]

COc1ccc2cccc(CCNC(C)=O)c2c1
inactive: activation [1] 3.03% | viability [2] 116% | Potency [3] | Potency [4] | Potency [5] | Potency [6] | Potency [7] | Potency [8]

CCc1c2c(nc3ccc(OC(=O)N4CCC(N5CCCCC5)CC4)cc13)-c1cc3c(c(=O)n1C2)COC(=O)[C@]3(O)CC
inactive: activation [1] 14.2%
active: Potency [2] 372 nM | Potency [3] 186 nM | Potency [4] 166 nM | Potency [5] 105 nM | Potency [6] 209 nM | Potency [7] 235 nM | Potency [8] 332 nM

CCN1CCN(C(=O)N[C@@H](C(=O)N[C@@H]2C(=O)N3C(C(=O)O)=C(CSc4nnnn4C)CS[C@H]23)c2ccc(O)cc2)C(=O)C1=O
inactive: activation [1] -7.34% | viability [2] 99.4% | Potency [3] | Potency [4] | Potency [5] | Potency [6] | Potency [7] | Potency [8]

CC1Cc2ccccc2N1NC(=O)c1ccc(Cl)c(S(N)(=O)=O)c1 (stereo unspecified)
inactive: activation [1] -9.21% and -1.28% | viability [2] 112% | Potency [3] | Potency [4] | Potency [5] | Potency [6] | Potency [7] | Potency [8]

CC(C)C[C@@H](C=O)NC(=O)[C@H](CC(C)C)NC(=O)[C@H](CC(C)C)NC(=O)OCc1ccccc1 (Cbz-Leu-Leu-Leu-aldehyde)
active: Potency [1] 2730 nM | Potency [2] 1480 nM | Potency [3] 1860 nM | Potency [4] 2350 nM | Potency [5] 2350 nM | Potency [6] 2950 nM | Potency [7] 2350 nM | Potency [8] 2630 nM

O=c1oc2c(O)c(O)cc3c(=O)oc4c(O)c(O)cc1c4c23
inactive: activation [1] -6.69% and -19.7% | viability [2] 113% | Potency [3] | Potency [4] | Potency [5] | Potency [6] | Potency [7] | Potency [8]

Cc1cnc(C(=O)O)c[n+]1[O-]
inactive: activation [1] -19.2% | viability [2] 122% | Potency [3] | Potency [4] | Potency [5] | Potency [6] | Potency [7] | Potency [8]

CN(C)CCc1c[nH]c2ccc(CS(=O)(=O)N3CCCC3)cc12
inactive: activation [1] -5.58% | viability [2] 115% | Potency [3] | Potency [4] | Potency [5] | Potency [6] | Potency [7] | Potency [8]
